# Measured values from PubChem BioAssay.
# The source made the active and inactive calls.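 How the source made its calls, unless noted: active means compounds that lower survival of HCT116 colon cancer cells in the luminescence readout, no numeric limit stated; inactive means the rest.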
# Assays:
# [1] = Wnt pathway potentiators raising nuclear beta-catenin – imaging, WNT3A-conditioned medium, mouse C2C12, NPC library, primary screen (AID 1117326; in the data active means nuclear beta-catenin stimulation mostly above about 4.2%, no sharp cut-off; inactive means mostly below about 10%; further: reference of the scale not given here); settings: stronger effect = higher value
# [2] = stimulators of insulin release from INS-1E, primary screen, cell-based, 5 mM glucose, NPC library (AID 1117329;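 active means compound raises insulin release from rat beta cells at 5 mM glucose, no numeric limit stated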; further: reference of the scale not given here); settings: rat INS-1E insulin secretion, at 10 µM, stronger effect = higher value
# [3] = growth inhibition of GSK3B-pretreated HCT116 cells – cell-based, CellTiter-Glo, 0.2 to 20 µM (AID 1117336;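 active means compounds lowering colon cancer cell viability after pretreatment blocking the GSK3B kinase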); settings: HCT116 viability after GSK3B inhibitor, at 20 µM, stronger effect = higher value
# [4] = inhibition of endothelial tube formation, primary screen, imaging, VEGF stimulated, CD31 staining, tube area, NPC library (AID 1117340;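 active means compound that reduces growth-factor-driven endothelial tube area in a mixed cell culture, no cutoff stated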); settings: VEGF-stimulated ADSC/ECFC co-culture, at 10 µM, stronger effect = higher value
# [5] = GLP1 release stimulators, primary, NCI-H716, NPC library (AID 1117341;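 active means compound raises GLP1 secretion from the human gut endocrine cells, with no numeric limit stated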; further: reference of the scale not given here); settings: NCI-H716 cells, at 10 µM, stronger effect = higher value
# [6] = HCT116 colon cancer cell growth inhibition, primary screen, CellTiter-Glo luminescence, NPC library (AID 1117342); settings: at 20 µM (top of the series)
# [7] = reduced SW480 viability measured with CellTiter-Glo, NPC library, primary (AID 1117343;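 active means compounds that lower viability of the colon cancer cells in the luminescence readout, with no numeric limit stated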); settings: CellTiter-Glo luminescence; at 20 µM (top of the series)
# [8] = NPC library primary testing for decreased DLD-1 cell viability via CellTiter-Glo (AID 1117346;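 active means compounds that lower survival of DLD-1 colon cancer cells in the luminescence readout, no cutoff given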); settings: DLD-1 viability, CellTiter-Glo luminescence; at 20 µM (top of the series)
Compound,nuclear beta-catenin stimulation ([1]; at 10 µM),"nuclear beta-catenin stimulation ([1]; stimulation, at 2 µM) [%]",insulin secretion stimulation [2],viability decrease [3],tube area decrease [4],GLP1 secretion stimulation [5],inhibition of viability [6],viability decrease (inhibition) [7],viability decrease (inhibition) [8]
O=C(CS)Nc1ccccc1,0.5% (inactive),-0.2,6.4% (inactive),-38.2% (inactive),4.3% (inactive),-2.3% (inactive),-19.3% (inactive),-2.4% (inactive),-12.9% (inactive)
CC(=O)Nc1ccc(OC(=O)c2ccccc2OC(C)=O)cc1,0.6% (inactive),14,4.1% (inactive),0.8% (inactive),-15.2% (inactive),-1.2% (inactive),-5.8% (inactive),-3% (inactive),-10.1% (inactive)
CCN1CCCC1CN (configuration not stated),1.1% (inactive),1.8,4.8% (inactive),39.7% (inactive),-0.3% (inactive),3.1% (inactive),32.2% (inactive),43.3% (inactive),12.4% (inactive)
CCCCC/C=C\C/C=C\CCCCCCCC(=O)NC(C)c1ccccc1 (configuration not stated),0.2% (inactive),2.1,1% (inactive),23.3% (inactive),-5.3% (inactive),0.2% (inactive),52% (active),13.5% (inactive),3.3% (inactive)
N#C/C(=C1/SC[C@@H](c2ccc(Cl)cc2Cl)S1)n1ccnc1,0.7% (inactive),2.8,2.35% (inactive),88% (active),23.8% (inactive),-1.8% (inactive),101% (active),116% (active),84.3% (active)
Cc1cccc(N(C)C(=S)Oc2ccc3c(c2)CCC3)c1,0% (inactive),-1.8,3.9% (inactive),33.9% (inactive),-13.8% (inactive),-4.7% (inactive),55.5% (active),42.6% (inactive),55.5% (active)
CC(C)C[C@@H]1[C@H](c2ccccc2)OC(=O)N1CCCN1CCCCCC1,1.3% (inactive),1.6,15% (inactive),21.1% (inactive),8% (inactive),5.9% (inactive),56.3% (active),19.9% (inactive),18.3% (inactive)
NCC[C@H](O)C(=O)N[C@@H]1C[C@H](N)[C@@H](O[C@H]2O[C@H](CN)[C@@H](O)[C@H](O)[C@@H]2O)[C@H](O)[C@@H]1O[C@H]1O[C@H](CO)[C@@H](O)[C@H](N)[C@@H]1O,0.4% (inactive),-1.1,1.1% (inactive),-9.3% (inactive),-7.9% (inactive),0.5% (inactive),-2.7% (inactive),-3.7% (inactive),0.5% (inactive)
c1ccc(CNCCNCc2ccccc2)cc1,4% (inactive),4.4,3.4% (inactive),-31.8% (inactive),-24% (inactive),2.1% (inactive),-6.83% (inactive),20% (inactive),-22.2% (inactive)
O=C(O)c1c(O)c(-c2ccccc2)nc2ccccc12,0.5% (inactive),-0.8,3% (inactive),66.1% (active),2.6% (inactive),-0.1% (inactive),39.2% (inactive),107% (active),39% (inactive)
CCCCCCCC(=O)OCC(O)CO (configuration not stated),-2% (inactive),-1.7,2.1% (inactive),-10.8% (inactive),-3.1% (inactive),-3.4% (inactive),-7.47% (inactive),16.9% (inactive),-20.5% (inactive)
CC(C)=CCC/C(C)=C/CC/C(C)=C/CCC(=O)OC/C=C(\C)CCC=C(C)C,0.5% (inactive),0.6,5.2% (inactive),-4.2% (inactive),-4.6% (inactive),3.3% (inactive),1.5% (inactive),-3.7% (inactive),2% (inactive)
O=C1C(c2[nH]c3ccc(S(=O)(=O)O)cc3c2O)=Nc2ccc(S(=O)(=O)O)cc21,-1.7% (inactive),-0.3,5.5% (inactive),23.1% (inactive),-3.9% (inactive),3% (inactive),11.5% (inactive),13.9% (inactive),7% (inactive)
c1ccc2[nH]ccc2c1,0.4% (inactive),3,-2.8% (inactive),-4.45% (inactive),10.7% (inactive),1.9% (inactive),-34.9% (inactive),23.7% (inactive),6.25% (inactive)
CC(C)(C)C1CCC(CC2=C(O)c3ccccc3C(=O)C2=O)CC1 (configuration not stated),2% (inactive),-0.5,-0.2% (inactive),110% (active),109% (active),5.8% (inactive),106% (active),140% (active),98.4% (active)
COc1cccc(CCc2ccccc2OCC(CN(C)C)OC(=O)CCC(=O)O)c1 (configuration not stated),-0.6% (inactive),3.9,11.9% (inactive),53.9% (active),0.9% (active),8.6% (inactive),72.9% (active),87.5% (active),21.8% (inactive)
Cc1cc(CC(=O)O)c(C)n1-c1ccc(Cl)cc1,-0.5% (inactive),-0.4,2.3% (inactive),-14.4% (inactive),1.3% (inactive),-0.2% (inactive),7.9% (inactive),11.7% (inactive),-14.3% (inactive)
O=C(O)C(Cc1cc(I)c(O)c(I)c1)c1ccccc1 (configuration not stated),1.5% (inactive),0.8,-0.6% (inactive),36.8% (inactive),-29.6% (inactive),-0.7% (inactive),40.4% (inactive),50.4% (active),14.4% (inactive)
NC(Cc1ccc([N+](=O)[O-])cc1)C(=O)O (configuration not stated),-0.2% (inactive),0,-0.8% (inactive),-7.7% (inactive),-16.5% (inactive),-0.7% (inactive),-2.8% (inactive),-1.7% (inactive),-20.4% (inactive)
C/C(=C1\CCOC(=O)S1)N(C=O)Cc1cnc(C)nc1N,-0.3% (inactive),0.1,4.7% (inactive),-6.1% (inactive),-16.6% (inactive),8.1% (inactive),19.8% (inactive),3.7% (inactive),1.5% (inactive)
Nc1ccc(C(=O)N2CC3CC(CN(Cc4ccccc4)C3)C2)cc1,3.2% (inactive),0.5,0.1% (inactive),1.2% (inactive),-12.8% (inactive),1.7% (inactive),23.2% (inactive),9.4% (inactive),7.3% (inactive)
O=C(O)Cn1c(=O)n(Cc2ccc(Br)cc2F)c(=O)c2ccc(Cl)cc21,1.1% (inactive),-0.9,2.4% (inactive),4.6% (inactive),21.7% (inactive),-1.6% (inactive),5% (inactive),-2.1% (inactive),-18.7% (inactive)
CC1CN(c2cc3c(cc2F)c(=O)c(C(=O)O)cn3-c2ccc(F)cc2F)CCN1 (configuration not stated),-0.4% (inactive),0,2.1% (inactive),8.7% (inactive),5.5% (inactive),-0.9% (inactive),10.7% (inactive),16.6% (inactive),-0.2% (inactive)
O=C(O)c1ccccn1,1.7% (inactive),0.9,-0.2% (inactive),31.1% (inactive),-6.5% (inactive),1.3% (inactive),-1.6% (inactive),10.7% (inactive),22% (inactive)
CCC(C(=O)O)c1ccc(N2Cc3ccccc3C2=O)cc1 (configuration not stated),0.8% (inactive),-0.1,1.25% (inactive),15.4% (inactive),-24.8% (inactive),1% (inactive),-4.3% (inactive),-8.7% (inactive),-10% (inactive)
O=C(/C=C/c1ccccc1)OCc1ccccc1,1.3% (inactive),0.1,-0.1% (inactive),-14.9% (inactive),3% (inactive),-1.3% (inactive),5.05% (inactive),19.3% (inactive),7.4% (inactive)
CCCCN=C(N)N=C(N)N,2.9% (inactive),0.9,-1.1% (inactive),-10.8% (inactive),3.5% (inactive),2.1% (inactive),3.4% (inactive),54.5% (active),-0.2% (inactive)
NC(=S)N=Nc1ccc(NN=C(N)N)cc1,1.9% (inactive),0.5,6.7% (inactive),-24.6% (inactive),15.7% (inactive),-3.7% (inactive),4.5% (inactive),25% (inactive),72.1% (active)
